These results are taken from PMC11006913.

Holding throughout (test): PBM; 200 nM protein, PBS
Details in all cases: dsDNA, one strand shown

Test [1] has as its target HOXC10 (Homo sapiens, UniProt Q9NYD6 254-340).
In a further test the target is T1, NKX2-6 (Homo sapiens, UniProt A6NCS4 118-204, R150C).
T1 sequence: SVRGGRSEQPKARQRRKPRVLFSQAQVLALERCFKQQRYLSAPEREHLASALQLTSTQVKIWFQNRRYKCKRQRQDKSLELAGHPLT

For test [2], the target named is HOXC10 (Homo sapiens, UniProt Q9NYD6 254-340, K271E).
Test [3] concerns the target T2, PAX4 (Homo sapiens, UniProt O43316 9-242, R200K).
T2 sequence: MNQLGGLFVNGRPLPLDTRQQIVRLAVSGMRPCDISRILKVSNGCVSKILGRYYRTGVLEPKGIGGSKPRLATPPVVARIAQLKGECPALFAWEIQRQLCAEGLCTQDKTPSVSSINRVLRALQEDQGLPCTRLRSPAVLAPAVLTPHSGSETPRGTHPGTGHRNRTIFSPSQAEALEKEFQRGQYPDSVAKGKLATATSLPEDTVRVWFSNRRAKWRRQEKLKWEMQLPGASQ

Test [4] concerns the target T3, PAX4 (Homo sapiens, UniProt O43316 9-242).
T3 sequence: T2 sequence with K192R

Test [5] addresses T4, PAX4 (Homo sapiens, UniProt O43316 9-242, R200Q).
T4 sequence: T2 sequence with K192Q

The target of test [6] is T5, PAX4 (Homo sapiens, UniProt O43316 9-242, F177V).
T5 sequence: T2 sequence with F169V, K192R

In test [7] the target is T6, PAX4 (Homo sapiens, UniProt O43316 9-242, F177Y).
T6 sequence: T2 sequence with F169Y, K192R

Test [8] addresses T7, PAX4 (Homo sapiens, UniProt O43316 9-242, R227W).
T7 sequence: T2 sequence with K192R, R219W

Test [9] deals with HOXB6 (Homo sapiens, UniProt P17509 132-218, K202E).
HOXB6 (Homo sapiens, UniProt P17509 132-218, K202E), sequence (P17509 132-218 K202E): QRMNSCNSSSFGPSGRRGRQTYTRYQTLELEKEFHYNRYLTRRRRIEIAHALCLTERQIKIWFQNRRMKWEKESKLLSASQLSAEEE
Test [10] deals with MSX2 (Homo sapiens, UniProt P35548 130-214, R199I).
MSX2 (Homo sapiens, UniProt P35548 130-214, R199I), sequence (P35548 130-214 R199I): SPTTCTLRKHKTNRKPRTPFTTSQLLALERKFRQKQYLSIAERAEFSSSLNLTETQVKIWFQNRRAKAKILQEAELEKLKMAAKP
The target of test [11] is HOXD13 (Homo sapiens, UniProt P35453 263-343, T313R).
HOXD13 (Homo sapiens, UniProt P35453 263-343, T313R), sequence (P35453 263-343 T313R): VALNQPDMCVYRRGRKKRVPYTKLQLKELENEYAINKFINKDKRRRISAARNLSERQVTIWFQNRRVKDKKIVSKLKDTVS
In test [12] the target is HOXD13 (Homo sapiens, UniProt P35453 263-343).
HOXD13 (Homo sapiens, UniProt P35453 263-343), sequence (P35453 263-343): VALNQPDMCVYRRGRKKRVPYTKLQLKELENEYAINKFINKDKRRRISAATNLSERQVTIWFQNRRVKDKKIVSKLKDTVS
In test [13] the target is MSX2 (Homo sapiens, UniProt P35548 130-214).
MSX2 (Homo sapiens, UniProt P35548 130-214), sequence (P35548 130-214): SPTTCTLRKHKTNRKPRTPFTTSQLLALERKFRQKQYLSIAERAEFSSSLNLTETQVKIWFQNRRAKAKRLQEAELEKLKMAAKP
In test [14] the target is HOXD13 (Homo sapiens, UniProt P35453 263-343, T313A).
HOXD13 (Homo sapiens, UniProt P35453 263-343, T313A), sequence (P35453 263-343 T313A): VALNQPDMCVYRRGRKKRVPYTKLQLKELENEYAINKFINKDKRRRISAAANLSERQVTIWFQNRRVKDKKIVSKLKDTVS
Test [15] deals with MSX2 (Homo sapiens, UniProt P35548 130-214, F161Y).
MSX2 (Homo sapiens, UniProt P35548 130-214, F161Y), sequence (P35548 130-214 F161Y): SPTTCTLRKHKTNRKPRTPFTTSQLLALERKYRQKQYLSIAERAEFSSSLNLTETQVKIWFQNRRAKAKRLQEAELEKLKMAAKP
For test [16], the target named is HOXB6 (Homo sapiens, UniProt P17509 132-218).
HOXB6 (Homo sapiens, UniProt P17509 132-218), sequence (P17509 132-218): as the sequence (P17509 132-218 K202E) above, with E71K counted along it
The target of a further test is PRRX1 (Homo sapiens, UniProt P54821 80-166, F113S).
PRRX1, sequence (P54821 80-166 F113S): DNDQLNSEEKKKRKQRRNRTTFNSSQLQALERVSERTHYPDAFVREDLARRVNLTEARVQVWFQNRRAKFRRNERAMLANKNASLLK
The target of another test is HOXC9 (Homo sapiens, UniProt P31274 178-260, R222W).
HOXC9, sequence (P31274 178-260 R222W): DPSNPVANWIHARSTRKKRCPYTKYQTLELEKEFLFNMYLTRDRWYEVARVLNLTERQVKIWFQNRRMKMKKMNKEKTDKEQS
Test [17] has as its target ALX3 (Homo sapiens, UniProt O95076 139-225, N203Q).
Test [18] concerns the target ALX3 (Homo sapiens, UniProt O95076 139-225).
Test [19] deals with ALX3 (Homo sapiens, UniProt O95076 139-225, L168Q).
ALX3 (Homo sapiens, UniProt O95076 139-225, L168Q), sequence (O95076 139-225 L168Q): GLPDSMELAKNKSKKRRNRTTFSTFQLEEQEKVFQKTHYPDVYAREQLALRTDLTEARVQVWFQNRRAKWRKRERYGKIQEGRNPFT
In test [20] the target is ALX3 (Homo sapiens, UniProt O95076 139-225, L168V).
ALX3 (Homo sapiens, UniProt O95076 139-225, L168V), sequence (O95076 139-225 L168V): as the sequence (O95076 139-225 L168Q) above, with Q30V counted along it
Test [21] has as its target ALX3 (Homo sapiens, UniProt O95076 139-225, N203S).
The target of test [22] is PROP1 (Homo sapiens, UniProt O75360 56-141).
PROP1 (Homo sapiens, UniProt O75360 56-141), sequence (O75360 56-141): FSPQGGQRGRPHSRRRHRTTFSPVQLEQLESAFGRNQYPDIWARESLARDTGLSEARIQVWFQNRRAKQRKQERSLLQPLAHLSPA
Test [23] deals with PROP1 (Homo sapiens, UniProt O75360 56-141, R99H).
PROP1 (Homo sapiens, UniProt O75360 56-141, R99H), sequence (O75360 56-141 R99H): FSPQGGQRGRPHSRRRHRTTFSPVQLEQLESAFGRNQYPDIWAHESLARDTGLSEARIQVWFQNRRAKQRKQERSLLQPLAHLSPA
Test [24] has as its target PROP1 (Homo sapiens, UniProt O75360 56-141, F88S).
The target of test [25] is HOXA2 (Homo sapiens, UniProt O43364 129-215, R185T).
HOXA2 (Homo sapiens, UniProt O43364 129-215, R185T), sequence (O43364 129-215 R185T): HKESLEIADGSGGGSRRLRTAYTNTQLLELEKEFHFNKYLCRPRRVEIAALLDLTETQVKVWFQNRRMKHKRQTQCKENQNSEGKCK
Test [26] has as its target HOXA2 (Homo sapiens, UniProt O43364 129-215, R185K).
Test [27] concerns the target HOXA2 (Homo sapiens, UniProt O43364 129-215, Y150S).
Test [28] concerns the target HOXA2 (Homo sapiens, UniProt O43364 129-215).
Test [29] addresses ALX4 (Homo sapiens, UniProt Q9H161 200-286).
The target in test [30] is ALX4 (Homo sapiens, UniProt Q9H161 200-286, Q225E).
ALX4 (Homo sapiens, UniProt Q9H161 200-286, Q225E), sequence (Q9H161 200-286 Q225E): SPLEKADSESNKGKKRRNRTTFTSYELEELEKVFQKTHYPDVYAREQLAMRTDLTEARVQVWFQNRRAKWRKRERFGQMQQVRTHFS

Substitutions are numbered along the chain they refer to.

HOXC10 (Homo sapiens, UniProt Q9NYD6 254-340), sequence (Q9NYD6 254-340): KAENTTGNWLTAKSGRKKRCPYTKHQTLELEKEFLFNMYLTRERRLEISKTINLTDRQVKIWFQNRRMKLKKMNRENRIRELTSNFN
HOXC10 (Homo sapiens, UniProt Q9NYD6 254-340, K271E), sequence (Q9NYD6 254-340 K271E): as the sequence (Q9NYD6 254-340) above, with K18E counted along it
HOXA2 (Homo sapiens, UniProt O43364 129-215, R185K), sequence (O43364 129-215 R185K): as the sequence (O43364 129-215 R185T) above, with T57K counted along it
ALX3 (Homo sapiens, UniProt O95076 139-225), sequence (O95076 139-225): as the sequence (O95076 139-225 L168Q) above, with Q30L counted along it
HOXA2 (Homo sapiens, UniProt O43364 129-215), sequence (O43364 129-215): as the sequence (O43364 129-215 R185T) above, with T57R counted along it
ALX4 (Homo sapiens, UniProt Q9H161 200-286), sequence (Q9H161 200-286): as the sequence (Q9H161 200-286 Q225E) above, with E26Q counted along it
ALX3 (Homo sapiens, UniProt O95076 139-225, N203S), sequence (O95076 139-225 N203S): as the sequence (O95076 139-225 L168Q) above, with Q30L, N65S counted along it
PROP1 (Homo sapiens, UniProt O75360 56-141, F88S), sequence (O75360 56-141 F88S): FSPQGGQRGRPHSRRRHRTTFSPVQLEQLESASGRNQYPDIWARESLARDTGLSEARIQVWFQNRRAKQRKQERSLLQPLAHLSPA
HOXA2 (Homo sapiens, UniProt O43364 129-215, Y150S), sequence (O43364 129-215 Y150S): as the sequence (O43364 129-215 R185T) above, with Y22S, T57R counted along it
ALX3 (Homo sapiens, UniProt O95076 139-225, N203Q), sequence (O95076 139-225 N203Q): as the sequence (O95076 139-225 L168Q) above, with Q30L, N65Q counted along it

Take GAGGCCTC: the binding signal with HOXC10 [1] was 10.1 upbm affinity estimate (log intensity, higher = more binding, comparable within an allelic series); with NKX2-6, 9.72 upbm affinity estimate (log intensity, higher = more binding, comparable within an allelic series); with HOXC10 [2], 10.1 upbm affinity estimate (log intensity, higher = more binding, comparable within an allelic series).

Take AGGGAGGC: the binding signal with HOXC10 [1] is 9.98 upbm affinity estimate (log intensity, higher = more binding, comparable within an allelic series); with PAX4 [3], 9.2 upbm affinity estimate (log intensity, higher = more binding, comparable within an allelic series); with PAX4 [4] it was 9.2 upbm affinity estimate (log intensity, higher = more binding, comparable within an allelic series); with PAX4 [5] it was 9.17 upbm affinity estimate (log intensity, higher = more binding, comparable within an allelic series); with PAX4 [6], 9.02 upbm affinity estimate (log intensity, higher = more binding, comparable within an allelic series); in the test with HOXC10 [2], 10 upbm affinity estimate (log intensity, higher = more binding, comparable within an allelic series). For the same sequence, the binding signal with PAX4 [7] is 9.16 upbm affinity estimate (log intensity, higher = more binding, comparable within an allelic series); in the test with PAX4 [8] it was 9.18 upbm affinity estimate (log intensity, higher = more binding, comparable within an allelic series).

With GGCTAGCC, the binding signal with HOXC10 [1] is 9.92 upbm affinity estimate (log intensity, higher = more binding, comparable within an allelic series); in the test with HOXB6 [9], 8.91 upbm affinity estimate (log intensity, higher = more binding, comparable within an allelic series); with MSX2 [10] it was 9.46 upbm affinity estimate (log intensity, higher = more binding, comparable within an allelic series); with HOXD13 [11] it was 9.4 upbm affinity estimate (log intensity, higher = more binding, comparable within an allelic series); with HOXD13 [12], 9.37 upbm affinity estimate (log intensity, higher = more binding, comparable within an allelic series); with HOXC10 [2], 9.98 upbm affinity estimate (log intensity, higher = more binding, comparable within an allelic series). Besides, the binding signal with MSX2 [13] was 9.52 upbm affinity estimate (log intensity, higher = more binding, comparable within an allelic series); with HOXD13 [14] it was 9.39 upbm affinity estimate (log intensity, higher = more binding, comparable within an allelic series); in the test with MSX2 [15] it was 9.51 upbm affinity estimate (log intensity, higher = more binding, comparable within an allelic series); in the test with HOXB6 [16], 8.87 upbm affinity estimate (log intensity, higher = more binding, comparable within an allelic series).

Take AATACTAG: in the test with HOXC10 [1], the binding signal is 10.7 upbm affinity estimate (log intensity, higher = more binding, comparable within an allelic series).

Consider TTAATAAA, for which the binding signal was 12.2 upbm affinity estimate (log intensity, higher = more binding, comparable within an allelic series) in the test with HOXC10 [1]; 11 upbm affinity estimate (log intensity, higher = more binding, comparable within an allelic series) with PRRX1; 11.5 upbm affinity estimate (log intensity, higher = more binding, comparable within an allelic series) with HOXC10 [2]; 11.2 upbm affinity estimate (log intensity, higher = more binding, comparable within an allelic series) with HOXC9.

In the case of CCTGGGAC, the binding signal with HOXC10 [1] was 9.91 upbm affinity estimate (log intensity, higher = more binding, comparable within an allelic series); with ALX3 [17], 7.73 upbm affinity estimate (log intensity, higher = more binding, comparable within an allelic series); in the test with HOXC10 [2], 9.99 upbm affinity estimate (log intensity, higher = more binding, comparable within an allelic series); with ALX3 [18], 7.73 upbm affinity estimate (log intensity, higher = more binding, comparable within an allelic series); in the test with ALX3 [19] it was 7.73 upbm affinity estimate (log intensity, higher = more binding, comparable within an allelic series); with ALX3 [20] it was 7.7 upbm affinity estimate (log intensity, higher = more binding, comparable within an allelic series). Also, the binding signal with ALX3 [21] was 7.68 upbm affinity estimate (log intensity, higher = more binding, comparable within an allelic series).

Take AGCGGGGG: the binding signal in the test with HOXC10 [1] was 10.1 upbm affinity estimate (log intensity, higher = more binding, comparable within an allelic series); in the test with PAX4 [3], 9.03 upbm affinity estimate (log intensity, higher = more binding, comparable within an allelic series); with PAX4 [4] it was 9.24 upbm affinity estimate (log intensity, higher = more binding, comparable within an allelic series); with PAX4 [5] it was 9.17 upbm affinity estimate (log intensity, higher = more binding, comparable within an allelic series); in the test with PAX4 [6], 9 upbm affinity estimate (log intensity, higher = more binding, comparable within an allelic series); with HOXC10 [2], 9.93 upbm affinity estimate (log intensity, higher = more binding, comparable within an allelic series). Moreover, the binding signal was 9.11 upbm affinity estimate (log intensity, higher = more binding, comparable within an allelic series) with PAX4 [7]; 6.68 upbm affinity estimate (log intensity, higher = more binding, comparable within an allelic series) with PROP1 [22]; 6.47 upbm affinity estimate (log intensity, higher = more binding, comparable within an allelic series) in the test with PROP1 [23]; 6.14 upbm affinity estimate (log intensity, higher = more binding, comparable within an allelic series) with PROP1 [24]; 9.16 upbm affinity estimate (log intensity, higher = more binding, comparable within an allelic series) in the test with PAX4 [8].

CGCCCCCC: the binding signal with HOXC10 [1] is 9.91 upbm affinity estimate (log intensity, higher = more binding, comparable within an allelic series); with HOXA2 [25] it was 6.85 upbm affinity estimate (log intensity, higher = more binding, comparable within an allelic series); with HOXA2 [26], 9.91 upbm affinity estimate (log intensity, higher = more binding, comparable within an allelic series); in the test with HOXC10 [2], 9.87 upbm affinity estimate (log intensity, higher = more binding, comparable within an allelic series); with HOXA2 [27], 10.3 upbm affinity estimate (log intensity, higher = more binding, comparable within an allelic series); with HOXA2 [28] it was 6.92 upbm affinity estimate (log intensity, higher = more binding, comparable within an allelic series).

For GCACGTTA, in the test with HOXC10 [1], the binding signal was 10.7 upbm affinity estimate (log intensity, higher = more binding, comparable within an allelic series).

Regarding CTGGTGGC, the binding signal is 9.99 upbm affinity estimate (log intensity, higher = more binding, comparable within an allelic series) with HOXC10 [1]; 7.93 upbm affinity estimate (log intensity, higher = more binding, comparable within an allelic series) with ALX4 [29]; 8.14 upbm affinity estimate (log intensity, higher = more binding, comparable within an allelic series) in the test with ALX4 [30]; 10.1 upbm affinity estimate (log intensity, higher = more binding, comparable within an allelic series) with HOXC10 [2].
